Assay outcomes: PubChem, several laboratories
Only some compounds are listed: those with a hit (about 9.7% of all), similar ones and a draw of the others.
A340 absorber: absorbance at 340 nm | compound absorbance at 340 nm, fold over control | fold change at 10 µM | 65,000 tested, under 10 active | AID 708;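 active means at 10 µM dose, initial 340 nm absorbance at least 2 fold that of control wells; inactive means change under 2 fold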;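 further: initial absorbance extrapolated from kinetic A340 decline of NADH oxidation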
Autofluor 339: intrinsic fluorescence of library compounds, ex339/em460 – biochemical, MLSMR library, data from DPM-DC assay, artefact control, profiling panel; compound autofluorescence, ex339/em460 nm, NADH buffer; stronger effect = higher value; 1 = no-compound wells, NADH background; fluorescence fold increase at 10 µM; 65,000 compounds, 5.5% hits;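 active means at 10 µM, mean starting fluorescence two-fold or more over control wells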;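 further: signal is the first read of a kinetic run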
M1 agonist: M1 muscarinic receptor agonism. 64,000 compounds, 3% hits. B-score at 10 µM. AID 626. CHO-M1 cells, Fluo-4 calcium fluorescence, agonist mode; stronger effect = higher value;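 active means fluorescence rise, raw or as B-score row- and column-corrected plate score, outside the 99.7% band of its plate's samples, either direction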
BAP1 inh: inhibitors of human BAP1 deubiquitinase; AID 436; calls only at 20 µM; 72,000 compounds, 0.48% hits; Q92560; recombinant BAP1, Ub-AMC hydrolysis fluorescence kinetic; stronger effect = lower value;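 active means activity remaining at or below 50% of control, provided the compound also passes the data quality filters; inactive means the rest, including low values that fail the filters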;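 further: 100% = DMSO wells rate and 0% = substrate alone blank rate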
WNV protease inh: blocks West Nile virus NS2B-NS3 protease activity; AID 577; 65,000 compounds, 0.18% hits; z-score (no concentration beside the values); WNV NS2B-NS3 protease, fluorogenic substrate Ex360/Em465; stronger effect = lower value; P06935; in the data active means z-score below about -3
M1 antagonist: M1 muscarinic receptor (rat) antagonism; P08482; 64,000 compounds, 3.4% hits; B-score at 10 µM; CHO-M1 cells, Fluo-4 calcium, ACh EC80 antagonist mode; stronger effect = lower value; AID 628;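 active means calcium fluorescence response, raw or row-and-column corrected B-score, differing from the plate sample mean either way at a set confidence level, mostly lower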
M1 agonist conf: confirmation of rat M1 muscarinic receptor agonists; shares compounds with M1 agonist; CHO-M1 cells, Fluo-4 calcium fluorescence, agonist mode; actives lie on both sides; fluorescence change (max-min) at 10 µM; 1,700 compounds, 19% hits; AID 1488;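 active means fluorescence change differs from the solvent-only DMSO control mean at a set confidence level in both duplicate runs; inconclusive means differs from solvent-only control mean in just one of two runs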;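 further: an EC20 dose of acetylcholine follows compound addition during the same imaging run; raw fluorescence intensity difference in instrument units with no normalization to controls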
M4 ag counter: counter-screen for M1 agonists: activity at rat M4 receptor. 1,700 compounds, 9% hits. fluorescence change (max-min) at 10 µM. CHO M4/Gqi5 cells, Fluo-4 calcium fluorescence, agonist mode; actives lie on both sides. AID 1741. shares compounds with M1 agonist;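 active means fluorescence change differing from the plate's solvent-only control wells at 99.7% confidence in both duplicates, whether higher or lower; inconclusive means differs from solvent controls in only one of two duplicates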
Target sequence (P08485 whole entry, looked up): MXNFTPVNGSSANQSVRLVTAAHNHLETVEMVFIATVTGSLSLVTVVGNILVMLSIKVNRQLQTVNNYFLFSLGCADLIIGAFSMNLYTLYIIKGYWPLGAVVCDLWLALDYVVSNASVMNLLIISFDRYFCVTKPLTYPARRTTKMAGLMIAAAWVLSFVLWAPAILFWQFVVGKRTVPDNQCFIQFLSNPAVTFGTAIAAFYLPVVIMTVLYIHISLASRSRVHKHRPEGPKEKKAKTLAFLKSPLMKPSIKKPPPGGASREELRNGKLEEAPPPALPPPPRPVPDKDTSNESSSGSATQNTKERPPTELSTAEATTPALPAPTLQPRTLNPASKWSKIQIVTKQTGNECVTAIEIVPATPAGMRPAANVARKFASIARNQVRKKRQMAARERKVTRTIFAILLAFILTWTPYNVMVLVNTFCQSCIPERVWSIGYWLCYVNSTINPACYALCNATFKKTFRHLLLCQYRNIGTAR
An asterisk follows results filed as active; i = inactive; ? = inconclusive; nt = no result shown.

SMILES | A340 absorber | Autofluor 339 | M1 agonist | BAP1 inh | WNV protease inh | M1 antagonist | M1 agonist conf | M4 ag counter
CC(C)c1nnc(NC(=O)CCC(=O)N2CCN(C3CCCCC3)CC2)s1 | 1.03 | 0.97 | 3.11* | i | -1.31 | -0.0268 | ? | -8.59
Cc1nc(NCCO)c(C#N)c2c1COC(C)(C)C2 | 1.06 | 1.98 | 0.1 | i | -1.27 | 0.196 | nt | nt
O=C(Oc1ccc(-c2nc3ccc([N+](=O)[O-])cc3[nH]2)cc1)C1CCCCC1 | nt | nt | nt | i | nt | nt | nt | nt
CCN(CC)c1ccc2c(C)c(CN3CCOCC3)c(=O)oc2c1 | 1.07 | 4.31* | 7.1* | nt | 3.34 | -2.95* | 43.1 | -0.888
Cc1ccc2[nH]c3c(NCCN4CCOCC4)ncnc3c2c1 | 1.03 | 1.61 | 1.42 | i | -1.23 | 0.0355 | nt | nt
COCCNC(=O)C(c1ccc(C)o1)N(CC1CCCO1)C(=O)Cn1nnc2ccccc21 (stereo not given) | 1.01 | 1.08 | 1.86* | i | 0.1 | -0.0315 | ? | -49.8
Cn1c(CCNC(=O)c2ccco2)nc2cc(NS(=O)(=O)c3ccccc3)ccc21 | 1.02 | 1.12 | 31.7* | i | 1.95 | -0.15 | ? | -67.8
COc1cc2nc(NC(=O)c3ccccc3)[nH]c(=O)c2cc1OC | 1.05 | 1.09 | 0.675 | i | -0.03 | -0.491 | nt | nt
CCOc1cc(-c2ccc(N)c(OCC)c2)ccc1N | 1.04 | 1.5 | 35.9* | i | -0.13 | 0.0771 | 249* | 211*
CCn1c(CCn2ccnc2C)n[nH]c1=S | 1.02 | 1.1 | 52.8* | i | 0.69 | -7.26* | 225* | ?
O=C(c1ccco1)N1CCN(C(=O)c2cc(-c3ccccn3)nc3ccccc23)CC1 | 1.05 | 1.09 | 3.28* | i | 1.47 | 0.458 | ? | -74.2
CC(=O)N(c1ccccc1)c1c(F)c(F)c(F)c(F)c1F | 1.05 | 1.09 | 3.92* | i | 1.6 | 0.206 | -7.18 | -0.878
CCn1nc(-c2ccccc2)c2nc3ccccc3nc21 | 1.05 | 2.38* | 24.4* | i | -0.09 | -0.926 | 24.2 | 11.2
COc1cc2c(cc1OC)-c1cc(NC3CC3)nc(=O)n1CC2 | 1.14 | 1.72 | -1.05 | i | -0.00144 | -0.00957 | nt | nt
CCOc1ccc(C(=O)Nc2ccc3oc(-c4ccc5ccccc5c4)nc3c2)cc1[N+](=O)[O-] | nt | nt | nt | i | nt | nt | nt | nt
COc1ccc(-c2cc(C(F)(F)F)n3nc(C(=O)N4CCCCCC4)c(Cl)c3n2)cc1OC | nt | nt | nt | i | nt | nt | nt | nt
Cc1ccc(OCCN2CCN(C(=O)CCC(=O)Nc3nnc(C(C)C)s3)CC2)cc1 | 1.03 | 1.17 | 12.8* | i | 0.42 | -1.92 | 5.05 | 0.755
Cc1ccccc1C(=O)Nc1sc2c(c1C(=O)N1CCC(C)CC1)CCC2 | nt | nt | nt | i | nt | nt | nt | nt
CCCc1nnc(NC(=O)CCC(=O)N2CCN(CCOc3ccc(C)cc3)CC2)s1 | 0.98 | 1.02 | 20* | i | 0.08 | -1.6 | -7.25 | -34.7
N#Cc1c2c(c(NCCN3CCOCC3)n3c1nc1ccccc13)CCCC2 | 0.99 | 1.77 | 1.97 | nt | 0.35 | -0.00929 | nt | nt
CCOC(=O)C1=C(C)Nc2nnnn2C1c1ccc(OC(=O)c2ccccc2)cc1 (stereo not given) | nt | nt | nt | i | nt | nt | nt | nt
CCc1ccccc1S(=O)(=O)Cc1ccc(C(=O)N2CCN(c3ccccc3OC)CC2)o1 | 1.03 | 0.88 | 7.19* | i | -0.58 | -0.28 | -15.6 | ?
Cc1nnc(NC(=O)c2ccccc2[N+](=O)[O-])s1 | nt | nt | nt | i | nt | nt | nt | nt
COCCn1c(COc2ccccc2)nnc1SCC(N)=O | 0.98 | 1.09 | -0.133 | i | 0.64 | 0.348 | nt | nt
COC(=O)c1ccc2c(=O)sc(N3CCC(C(N)=O)CC3)nc2c1 | 1 | 1.48 | 23.8* | i | -0.99 | 0.361 | 132* | 136*
SMILES | A340 absorber | Autofluor 339 | M1 agonist | BAP1 inh | WNV protease inh | M1 antagonist | M1 agonist conf | M4 ag counter
Cc1cccc(N=c2oc3cc(O)ccc3cc2C(N)=O)c1 | 1.07 | 3.69* | 5.4* | nt | -0.52 | -0.0325 | 23.8 | 10.4
CCOC(=O)C1CCCN(c2c(NCCc3ccc(S(N)(=O)=O)cc3)c(=O)c2=O)C1 (stereo not given) | 1.04 | 1.11 | 2.26* | i | -0.8 | -1.16 | -10.7 | -14.1
COc1ccccc1-c1csc(NC(=O)c2ccc(S(=O)(=O)N3CCCCC3)cc2)n1 | nt | nt | nt | i | nt | nt | nt | nt
COCCn1c(C(C)C)nc2oc3ccccc3c(=O)c2c1=O | 0.97 | 1.12 | 0.113 | i | -0.54 | 0.113 | nt | nt
Cc1ccc2c(c1)[nH]c1c(N3CCN(Cc4ccccc4)CC3)ncnc12 | 1.08 | 1.56 | 3.91* | nt | 0.49 | -3.06* | -13.1 | ?
NC(=O)C1CCN(c2ncnc3c2c(-c2ccccc2)cn3-c2ccccc2)CC1 | 1.03 | 1.05 | 3.71* | i | 0.79 | -1.51 | ? | -62.3
Cc1ccc(Nc2nc(N)nc(CN3CCN(Cc4ccc5c(c4)OCO5)CC3)n2)cc1Cl | 0.98 | 1.04 | -0.227 | i | 1.44 | -0.0625 | nt | nt
CS(=O)(=O)N(CC(=O)N1CCCCCC1)c1ccc2c(c1)OCCO2 | 1.03 | 1.01 | -2.08* | i | -0.64 | -0.142 | 21.6 | -24.8
O=C(CC(c1ccccc1)N(C(=O)Nc1ccccc1Cl)c1ccccc1)C1CC1 (stereo not given) | nt | nt | nt | i | nt | nt | nt | nt
Nc1c(C(=O)Nc2ccccc2)sc2nc(-c3ccco3)ccc12 | 1.15 | 3.74* | 2.81* | i | -0.16 | -0.558 | ? | -56.8
CCOC(=O)c1c(C2COc3ccccc3O2)csc1NC(=O)c1ccc(OC)cc1 (stereo not given) | nt | nt | nt | i | nt | nt | nt | nt
O=[N+]([O-])c1ccccc1Oc1nc(-c2ccccc2)c2cc(Cl)ccc2n1 | nt | nt | nt | i | nt | nt | nt | nt
COc1ccccc1N=c1oc2cc(O)ccc2cc1C(N)=O | 1.09 | 3.58* | 7.6* | i | 0.73 | -1.69 | 38.7 | 12.1
COc1cccc2cc(-c3nnc(SCC(=O)Nc4nc(C)cs4)n3C)oc12 | 0.99 | 1.15 | 3.94* | i | 1.39 | 0.391 | ? | -59.9
CCC(=O)Nc1cccc(NC(=O)c2ccc3c(c2)OCO3)c1 | 1.01 | 1.11 | 0.852 | i | 0.73 | -1.02 | nt | nt
Cn1c(-c2ccc(Br)o2)nc2ccccc21 | 1.06 | 1.16 | 1.66 | i | 0.01 | 0.165 | nt | nt
O=c1oc2ccc(Br)cc2cc1-c1nc(-c2ccc(Br)cc2)cs1 | nt | nt | nt | i | nt | nt | nt | nt
COc1ccc(C2CC(C(F)(F)F)n3nc(C(=O)Nc4cccnc4Cl)c(Cl)c3N2)cc1OC (stereo not given) | nt | nt | nt | i | nt | nt | nt | nt
CC(=O)c1ccc(NC(=O)N2CCN(c3cccc(Cl)c3)CC2)cc1 | 1.02 | 1.12 | 5.15* | i | -0.65 | -2.8* | ? | -27.8
CCC(=O)Nc1cc(OC)c(NC(=O)c2ccccc2)cc1OC | 1.06 | 1.08 | 0.0722 | i | -1.01 | 0.00879 | nt | nt
